# Active and inactive are the calls of the source.
# Target: Albumin (Bos taurus) (UniProt P02769)
# Experiment: compounds binding labelled BSA control protein – biochemical, small-molecule microarray, Alexa647 label, 635/667 nm fluorescence, artefact control for SMM control protein annotation, profiling panel (AID 1118);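 note: score merges 667 nm emission intensity and signal-to-noise per printed compound spot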
# Details: BSA-A647 binding, fluorescence 635 nm, higher = more signal
# Sequence of Albumin (Bos taurus) (P02769 whole entry, looked up): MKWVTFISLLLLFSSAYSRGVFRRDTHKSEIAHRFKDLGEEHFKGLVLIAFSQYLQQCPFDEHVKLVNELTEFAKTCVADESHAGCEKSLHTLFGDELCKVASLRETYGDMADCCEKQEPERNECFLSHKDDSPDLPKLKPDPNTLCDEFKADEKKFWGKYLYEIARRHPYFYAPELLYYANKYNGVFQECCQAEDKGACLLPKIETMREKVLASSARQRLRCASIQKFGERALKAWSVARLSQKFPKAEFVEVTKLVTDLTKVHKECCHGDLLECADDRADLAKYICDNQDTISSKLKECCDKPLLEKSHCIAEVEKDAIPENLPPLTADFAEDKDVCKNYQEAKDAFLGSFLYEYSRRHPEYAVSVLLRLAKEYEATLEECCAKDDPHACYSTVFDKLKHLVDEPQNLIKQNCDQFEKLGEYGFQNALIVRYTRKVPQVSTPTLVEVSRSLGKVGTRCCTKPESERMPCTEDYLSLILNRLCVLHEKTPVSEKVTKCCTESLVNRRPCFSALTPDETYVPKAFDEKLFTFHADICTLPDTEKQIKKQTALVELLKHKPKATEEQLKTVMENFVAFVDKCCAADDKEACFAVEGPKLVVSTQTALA
row,Structure (SMILES),composite z-score
1,COc1ccc(C(=O)Nc2ccc(CN3C(=O)[C@]4(O[C@H](CC(=O)N5Cc6ccccc6C[C@H]5CO)[C@@H]([Si](C)(C)c5ccc(OC)cc5)[C@@H]4C)c4ccccc43)cc2)cc1,-0.254
2,Cn1cccc1C(O)C1C=CC2C(=O)N(c3ccccc3)C(=O)C2N1Nc1ccccc1 (configuration not stated),0.857
3,CCOC(=O)C[C@H]1[C@H](OC(=O)c2cc3ccccc3oc2=O)[C@@H](NC(=O)CC(C)C)c2cc(OCCCO)ccc2N1C(=O)c1ccc2ccccc2n1,0.42
4,CC[C@@H]1C=C(C(=O)O)[C@H](c2ccccc2)N1S(=O)(=O)c1ccc(C)cc1,1.08
5,C=CC[C@@H](OC(=O)Nc1ccc(SC)cc1)c1ccc(O)c(F)c1,-0.102

# System: not listed separately
# Experiment: probe aXIP binding to arrayed compounds – biochemical, NeuroSMM set, 635/667 nm fluorescence, primary screen (AID 1119);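 note: probe is the protein aXip251-270 applied at 1 µg/mL to compound-printed slides; binding of probe to printed compounds measured as 667 nm fluorescence plus signal to noise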
# Details: small-molecule microarray, higher = more signal, called active from +8 up or from −8 down
row,Structure (SMILES),composite Z-score
1,C[C@@H]1NC(=O)[C@@H](Cc2ccccc2)NC(=O)[C@@]23C(=O)N[C@@H](Cc4ccccc4)C2[C@H](C)[C@@]2(C)O[C@H]2C3/C=C/C/C=C\CNC1=O (some centres not stated),-0.888 (inactive)
2,COc1cccc(C)c1NC(=O)O[C@H]1[C@H](OC(=O)Nc2ccc3c(c2)OCO3)[C@@H](OC(=O)Nc2ccc3c(c2)OCO3)[C@@H](OC)O[C@@H]1CO,0.525 (inactive)
3,C=C(COC)/C(=C/C[C@H](OC(=O)c1ccncc1)c1ccc(CO)o1)c1cnc2ccccc2c1,0.99 (inactive)
4,CC(C)=C1C(=O)C(c2ccccc2)=C2CN3C(=O)N(CCc4ccccc4)C(=O)[C@]3(Cc3ccc(C(F)(F)F)cc3)[C@H]21,-0.355 (inactive)
5,CCCCNC(=O)c1ccc(C#CC(C)(C)C)c(OC(C)=O)c1,0.0956 (inactive)
6,C=CCC(OC(C)=O)[C@@H]1[C@@H](N(Cc2cccc3ccccc23)C(=O)Cc2ccc(OC)cc2)c2cc(OCCCO)ccc2N1C(=O)c1ccc(-c2ccccc2)cc1 (some centres not stated),-0.166 (inactive)
7,COc1cc(NN2C(C(O)c3ccc(N(C)C)cc3)C=CC3C(=O)N(c4ccccc4)C(=O)C32)cc(OC)c1OC (configuration not stated),0.785 (inactive)
8,CCCC[C@@H](O)C1=C(COC)C[C@H]2C(=O)N(C)C(=O)[C@H]2[C@H]1CO,0.0275 (inactive)
9,CC1CC/C=C\[C@H]2OC34C=CCN(c5ccc6ccccc6c5)C(=O)[C@H]3N(CCCO)C(=O)[C@@H]4C2C(=O)O1 (some centres not stated),1.18 (inactive)
10,CC(C)C(CO)N1C(=O)[C@@H]2[C@H]3C(=O)OCC=C[C@H]3OC23C=CCN(c2ccc(Cl)cc2)C(=O)[C@@H]13 (some centres not stated),-0.268 (inactive)
11,CCCN1C(=O)[C@@]2(Cc3ccccc31)N=C(c1ccc(OCCCO)cc1)O[C@H]2c1ccccc1,0.953 (inactive)
12,O=C(O)[C@@H]1[C@@H]2C(=O)N(c3ccccc3)C(=O)[C@@H]2C[C@@H]1Sc1ccccc1,0.0618 (inactive)
13,COCCOC(=O)N1C(=O)[C@@]2(c3cc(C#CCNC(N)=O)ccc31)[C@H](C(N)=O)[C@H]1C(=O)O[C@H](c3ccccc3)[C@H](c3ccccc3)N1[C@@H]2c1ccccc1OCCO,-0.327 (inactive)
14,COC(=O)[C@@]1(Cc2ccc(OC)cc2)[C@H]2c3cc(C(=O)N4CCCC4)n(CCO)c3C[C@H]2CN1C(=O)c1ccccc1,-0.423 (inactive)
15,C[N+](C)(C)CCCCCCNC(=O)[C@@H]1C[C@@H]2C(=O)N3CCC[C@H]3C(=O)N2[C@@H]1c1ccc(O)cc1,0.05 (inactive)
16,O=C1O[C@@H](c2ccccc2)[C@@H](c2ccccc2)N2[C@@H](c3ccc(O)cc3)[C@]3(C(=O)Nc4ccc(C#CCCO)cc43)[C@@H](C(=O)N3CCN(c4ncccn4)CC3)[C@H]12,0.698 (inactive)
17,CC(C)c1ccc(NN2C(C(O)c3ccc(F)cc3)C=CC3C(=O)N(c4ccccc4)C(=O)C32)cc1 (configuration not stated),0.131 (inactive)
18,C[N+](C)(C)CCCC[C@@H]1NC(=O)[C@@H]2C[C@H](C(=O)NCCCCCCN)[C@H](c3cccc(OCCO)c3)N2C1=O,1.24 (inactive)
19,Cc1ccc(S[C@]2(C(=O)NCC(F)(F)F)CC(=O)N(Cc3cc(C(F)(F)F)cc(C(F)(F)F)c3)[C@@H]2c2ccc(CO)cc2I)cc1,0.439 (inactive)
20,C=C[C@H]1C(C(=O)OCC)=CC[C@@H](c2ccccc2)N1S(=O)(=O)c1ccc(C)cc1,-0.176 (inactive)
21,CCCCN1CC=CC23O[C@@H]4/C=C\CCCOC(=O)C4[C@H]2C(=O)N(CCO)[C@@H]3C1=O (some centres not stated),0.257 (inactive)
22,CCCCN1CC=CC23O[C@@H]4/C=C\CCC(C)OC(=O)C4[C@H]2C(=O)N(CCCO)[C@@H]3C1=O (some centres not stated),0.986 (inactive)

# From PubChem BioAssay
